# Results from PubChem BioAssay (Tox21).
# Active and inactive are the calls of the source. The call rests on the fitted dose curve; in most records, active means well fitted curve in the direction sought with a large enough effect in the repeat runs; inconclusive means weak or mixed curves; inactive means flat fitted curve, though single readings scatter.
# Test: qHTS assay to test for compound auto fluorescence at 590 nm (red) in HEK293 cell free culture (AID 720683)
# Settings: cell-free medium autofluorescence, Ex540/Em590 red; series mostly up to 91.3 µM
# In short: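 Cell-free wells of DMEM with 10% FBS received compound, and intrinsic fluorescence was read at excitation/emission 540/590 nm. Values expressed as equivalence to Rose Bengal sodium.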
# On the % scale 0 is the no-effect control and ±100 the full control effect.
SMILES,outcome,"fluorescence, % of fluorescent control"
C=C(C)[C@@H]1CC=C(C)CC1,inactive,
COS(=O)(=O)O,inactive,
O=NN(CCCl)C(=O)NC1CCCCC1,inactive,
CCCCCCCCCCCCCBr,inactive,
CC1(C)[C@H]2CC[C@](C)(C2)[C@H]1O,inactive,
C[C@H]1[C@@H](c2ccccc2)NC(=O)N1C,inactive,
O=S(=O)(O)c1ccc2c(N=Nc3ccc(S(=O)(=O)O)c4ccccc34)c(O)c(S(=O)(=O)O)cc2c1,inactive,
CCO[Si](CC)(OCC)OCC,inactive,
C[C@@H](O)C(=O)O,inactive,
O=C(O)CONC(=O)c1ccccc1,inactive,
O=C=NCC1CCCC(CN=C=O)C1 (stereo unspecified),inactive,
O=C(O)[C@H](O)c1ccccc1,inactive,
c1ccc2c(CC3=NCCN3)cccc2c1,inactive,
CN1CCOC(c2ccccc2)c2ccccc2C1 (stereo unspecified),,-0.107% [at 18.6 µM] (inactive)
CC(C)OC(=O)OCOP(=O)(CO[C@H](C)Cn1cnc2c(N)ncnc21)OCOC(=O)OC(C)C,inactive,
C=CC(=O)CCCCC,inactive,
COC(=O)c1cccc(Cl)c1,inactive,
Cn1nnc2c(C(N)=O)ncn2c1=O,inactive,
N#Cc1cscn1,inactive,
Cn1c(=O)c2c(ncn2CCO)n(C)c1=O,inactive,
NCc1ccc(S(N)(=O)=O)cc1,,0.469% [at 18.6 µM] (inactive)
CCCCCCC1(C)CCC(=O)O1 (stereo unspecified),inactive,
Cc1cc(-c2ccccc2)nnc1NCCN1CCOCC1,inactive,
O=C(O)CSCC(=O)NC1CCSC1=O (stereo unspecified),inactive,
CC(C)(CO)C(O)C(=O)NCCCO (stereo unspecified),inactive,
C=CC(=O)OCC1CCCO1 (stereo unspecified),inactive,
